Here are results for 34 molecules from publication PMC5540273 (PLoS ONE, 2017).
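Also: KINOMEscan kinase panel screen.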

One experiment has as its system T1, MEK2.
T1 construct: gene MAP2K2
To be noted: concentration: 1 μM, replicates: in singlicate; n = 1.
With `O=C(Nc1cccc(-c2nn3ncccc3c2-c2ccnc(Nc3cccc(C(F)(F)F)c3)n2)c1)c1c(F)cccc1F` [GSK299495], the “%Inh” value is 54%.

With `O=C(c1ccc(-c2cc(-c3c[nH]nc3-c3ccccn3)ccn2)cc1)N1CCOCC1` [GW812171], the “%Inh” value is on record as 46%.

For the molecule `Cc1cccc(Cn2ccn3c(=O)cc(N4CCOCC4)nc23)c1` [GSK2297542], the “%Inh” value is 0%.

`NS(=O)(=O)c1cccc(-c2ccc3ncc(N4CCOCC4)nc3c2)c1` [GSK1535721]: the “%Inh” value came out at 0%.

On to `CCc1ccnc(/C=C/c2n[nH]c3cc(Sc4ccccc4C(=O)NC)ccc23)c1`, for which the “%Inh” value was found to be 10%.

`O=c1cc(N2CCOCC2)nc2n(Cc3cccc(C(F)(F)F)c3)ccn12` [GSK2297543]: the “%Inh” value was 0%.

On to `COC(=O)Nc1nc2cc(Oc3ccc(NC(=O)Nc4cc(F)ccc4F)cc3)ccc2[nH]1.Cl` [GW701424], for which the “%Inh” value is 0%.

As to `NS(=O)(=O)CCc1cccc(Nc2nccc(-c3c(-c4cccc(NC(=O)c5c(F)cccc5F)c4)nn4ccccc34)n2)c1` [GSK336735], the “%Inh” value turned out to be 76%.

Take `O=C(NCCNc1ccnc(Nc2ccc(F)cc2)n1)c1cc2ccccc2s1` [GSK1379874]: the “%Inh” value came out at 0%.

For `CC(C)(C)n1cnc2c(N)ncnc21` [SKF-97359], the “%Inh” value was determined as 0%.

For the molecule `COc1cc2c(cc1OC[C@@H](O)CO)ncc1c3ccc(C#N)cc3[nH]c21`, the “%Inh” value worked out at 42%.

With `O=C(NCCNc1ccnc(Nc2ccc(F)cc2)n1)Nc1ccccc1F` [GSK1379880], the “%Inh” value is reported as 0%.

With `Fc1ccc(-c2ncn(CCCN3CCOCC3)c2-c2ccccn2)cc1` [SB-211742], the “%Inh” value was 31%.

On to `O=C(Nc1n[nH]c2cc(-c3cccc(F)c3)ccc12)C1CC1` [SB-735464], for which the “%Inh” value is on record as 10%.

For the molecule `Cc1nnc(-c2ccc(C)c(-c3ccc(C(=O)Nc4ccc(NS(C)(=O)=O)cc4)cc3)c2)o1` [GW702865], the “%Inh” value is 7%.

Turning to `CNc1ncnc2[nH]ncc12` [SKF-18355], the “%Inh” value was 40%.

Consider `Cc1cccc(-c2nc(-c3ccc(S(C)(=O)=O)cc3)sc2-c2ccncc2)c1`, for which the “%Inh” value turned out to be 1%.

In the case of `Nc1nc(-c2ccc3c(N)n[nH]c3c2)cc(N2CCCC2)n1` [GSK2227430], the “%Inh” value is recorded as 64%.

As for `Fc1ccc(-c2ncn(CCCN3CCOCC3)c2-c2cccnc2)cc1` [SB-211743], the “%Inh” value was found to be 44%.

Turning to `[2H]C([2H])(c1cccc(C(F)(F)F)c1C)n1ccn2c(=O)nc(N3CCOCC3)cc12` [GSK2336394], the “%Inh” value came to 0%.

On to `c1ccc(-c2cc(-c3c[nH]nc3-c3ccccn3)ccn2)cc1` [GW576604], for which the “%Inh” value amounted to 0%.

Turning to `CCc1nc(-c2cccc(C)c2)c(-c2ccnc(NCc3ccccc3)c2)s1`, the “%Inh” value was determined as 1%.

For `Cn1ccc2ncnc(Oc3ccc(NC(=O)Nc4ccncc4)c(Cl)c3)c21`, the “%Inh” value turned out to be 32%.

Take `COCCNC(=O)c1ccc(-c2cc(C(=O)NC3CC3)cc(F)c2C)cc1` [GW868318]: the “%Inh” value is on record as 32%.

For the molecule `O=C1NC(=O)C(N2CCc3ccccc32)=C1c1cccc(Cl)c1` [SB-408010], the “%Inh” value came to 0%.

As for `CN(C1=C(c2ccccc2)C(=O)NC1=O)c1ccccc1` [SB-334860], the “%Inh” value amounted to 0%.

As to `NCC(NC(=O)c1cc(-c2cn[nH]c2)c(-c2ccnc3[nH]ccc23)s1)c1ccccc1.O=C(O)C(F)(F)F.O=C(O)C(F)(F)F` (centres unmarked) [GSK1325775], the “%Inh” value amounted to 11%.

`COc1ccc(Nc2nccc(N3CCC(NC(=O)Nc4cccc(C(C)=O)c4)C3)n2)cc1` (centres unmarked) [GSK1379731]: the “%Inh” value amounted to 0%.

For the molecule `Cn1cc(-c2ccc3c(c2)CCN3C(=O)Cc2ccccc2Cl)c2c(N)ncnc21` [GSK2608885], the “%Inh” value was 90.6%.

Regarding `O=c1cc(N2CCOCC2)nc2n(Cc3cccc(F)c3)ccn12` [GSK2297430], the “%Inh” value turned out to be 0%.

As to `CN(C(=O)c1ccc(-c2cc(-c3c[nH]nc3-c3ccccn3)ccn2)cc1)C1CCOCC1` [GW810083], the “%Inh” value is given as 0%.

As for `CC(=O)Nc1ccc(COc2ccc(Nc3ccnc4cc(-c5ccccn5)ccc34)cc2)cc1.Cl` [GW440148], the “%Inh” value is on record as 70%.

For the molecule `NS(=O)(=O)c1cccc(-c2ccc3nccc(-c4cccc(S(N)(=O)=O)c4)c3c2)c1` [GW867253], the “%Inh” value worked out at 30%.

As to `N#Cc1c(N2CCOCC2)sc(-c2ccn[nH]2)c1-c1ccc(Cl)cc1`, the “%Inh” value is 9%.

The next experiment has as its system T2, MEK3.
T2 construct: gene MAP2K3
As to conditions: concentration: 1 μM, replicates: in singlicate; n = 1.
On to `O=C(Nc1cccc(-c2nn3ncccc3c2-c2ccnc(Nc3cccc(C(F)(F)F)c3)n2)c1)c1c(F)cccc1F` [GSK299495], for which the “%Inh” value turned out to be 0%.

For `O=C(c1ccc(-c2cc(-c3c[nH]nc3-c3ccccn3)ccn2)cc1)N1CCOCC1` [GW812171], the “%Inh” value was found to be 38%.

As for `Cc1cccc(Cn2ccn3c(=O)cc(N4CCOCC4)nc23)c1` [GSK2297542], the “%Inh” value was found to be 0%.

For the molecule `NS(=O)(=O)c1cccc(-c2ccc3ncc(N4CCOCC4)nc3c2)c1` [GSK1535721], the “%Inh” value is 0%.

In the case of `CCc1ccnc(/C=C/c2n[nH]c3cc(Sc4ccccc4C(=O)NC)ccc23)c1`, the “%Inh” value amounted to 0%.

`O=c1cc(N2CCOCC2)nc2n(Cc3cccc(C(F)(F)F)c3)ccn12` [GSK2297543]: the “%Inh” value is listed as 0%.

Regarding `COC(=O)Nc1nc2cc(Oc3ccc(NC(=O)Nc4cc(F)ccc4F)cc3)ccc2[nH]1.Cl` [GW701424], the “%Inh” value amounted to 0%.

Take `NS(=O)(=O)CCc1cccc(Nc2nccc(-c3c(-c4cccc(NC(=O)c5c(F)cccc5F)c4)nn4ccccc34)n2)c1` [GSK336735]: the “%Inh” value amounted to 12%.

Consider `O=C(NCCNc1ccnc(Nc2ccc(F)cc2)n1)c1cc2ccccc2s1` [GSK1379874], for which the “%Inh” value is recorded as 41%.

`CC(C)(C)n1cnc2c(N)ncnc21` [SKF-97359]: the “%Inh” value was found to be 39%.

As to `COc1cc2c(cc1OC[C@@H](O)CO)ncc1c3ccc(C#N)cc3[nH]c21`, the “%Inh” value was found to be 0%.

Consider `O=C(NCCNc1ccnc(Nc2ccc(F)cc2)n1)Nc1ccccc1F` [GSK1379880], for which the “%Inh” value came to 0%.

`Fc1ccc(-c2ncn(CCCN3CCOCC3)c2-c2ccccn2)cc1` [SB-211742]: the “%Inh” value was 0%.

On to `O=C(Nc1n[nH]c2cc(-c3cccc(F)c3)ccc12)C1CC1` [SB-735464], for which the “%Inh” value turned out to be 8%.

Consider `Cc1nnc(-c2ccc(C)c(-c3ccc(C(=O)Nc4ccc(NS(C)(=O)=O)cc4)cc3)c2)o1` [GW702865], for which the “%Inh” value is reported as 0%.

For the molecule `CNc1ncnc2[nH]ncc12` [SKF-18355], the “%Inh” value stood at 31%.

Take `Cc1cccc(-c2nc(-c3ccc(S(C)(=O)=O)cc3)sc2-c2ccncc2)c1`: the “%Inh” value came out at 0%.

On to `Nc1nc(-c2ccc3c(N)n[nH]c3c2)cc(N2CCCC2)n1` [GSK2227430], for which the “%Inh” value was found to be 0%.

On to `Fc1ccc(-c2ncn(CCCN3CCOCC3)c2-c2cccnc2)cc1` [SB-211743], for which the “%Inh” value is 26%.

Consider `[2H]C([2H])(c1cccc(C(F)(F)F)c1C)n1ccn2c(=O)nc(N3CCOCC3)cc12` [GSK2336394], for which the “%Inh” value is given as 0%.

For `c1ccc(-c2cc(-c3c[nH]nc3-c3ccccn3)ccn2)cc1` [GW576604], the “%Inh” value stood at 0%.

As to `CCc1nc(-c2cccc(C)c2)c(-c2ccnc(NCc3ccccc3)c2)s1`, the “%Inh” value amounted to 0%.

For `Cn1ccc2ncnc(Oc3ccc(NC(=O)Nc4ccncc4)c(Cl)c3)c21`, the “%Inh” value is listed as 0%.

Regarding `COCCNC(=O)c1ccc(-c2cc(C(=O)NC3CC3)cc(F)c2C)cc1` [GW868318], the “%Inh” value worked out at 29%.

Turning to `O=C1NC(=O)C(N2CCc3ccccc32)=C1c1cccc(Cl)c1` [SB-408010], the “%Inh” value worked out at 0%.

`CN(C1=C(c2ccccc2)C(=O)NC1=O)c1ccccc1` [SB-334860]: the “%Inh” value was 7%.

As for `NCC(NC(=O)c1cc(-c2cn[nH]c2)c(-c2ccnc3[nH]ccc23)s1)c1ccccc1.O=C(O)C(F)(F)F.O=C(O)C(F)(F)F` (centres unmarked) [GSK1325775], the “%Inh” value was found to be 82%.

With `COc1ccc(Nc2nccc(N3CCC(NC(=O)Nc4cccc(C(C)=O)c4)C3)n2)cc1` (centres unmarked) [GSK1379731], the “%Inh” value is on record as 0%.

In the case of `Cn1cc(-c2ccc3c(c2)CCN3C(=O)Cc2ccccc2Cl)c2c(N)ncnc21` [GSK2608885], the “%Inh” value is reported as 3%.

Regarding `O=c1cc(N2CCOCC2)nc2n(Cc3cccc(F)c3)ccn12` [GSK2297430], the “%Inh” value amounted to 0%.

As for `CN(C(=O)c1ccc(-c2cc(-c3c[nH]nc3-c3ccccn3)ccn2)cc1)C1CCOCC1` [GW810083], the “%Inh” value is on record as 14%.

Turning to `CC(=O)Nc1ccc(COc2ccc(Nc3ccnc4cc(-c5ccccn5)ccc34)cc2)cc1.Cl` [GW440148], the “%Inh” value worked out at 0%.

In the case of `NS(=O)(=O)c1cccc(-c2ccc3nccc(-c4cccc(S(N)(=O)=O)c4)c3c2)c1` [GW867253], the “%Inh” value was found to be 38%.

On to `N#Cc1c(N2CCOCC2)sc(-c2ccn[nH]2)c1-c1ccc(Cl)cc1`, for which the “%Inh” value is on record as 12%.
